The list is not random: actives were taken first. Their share in the collection is about 2.7%.
Neddyl block – inhibitors of human cullin neddylation | calls only at 25 µM | TR-FRET cullin neddylation, biochemical | hit rate 0.58% among 360,000; in the data active = inhibition above about 36%
PfGluPho inh – PfG6PD (Plasmodium falciparum) enzyme inhibition. hit rate 0.78% among 350,000. inhibition, % at 20 µM. PfGluPho enzyme, NADPH resazurin-diaphorase fluorescence. AID 504690;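 active = inhibition reaching at least a set limit at 20 µM in the primary screen, cut at about 59% in these data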;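 also: 0% = DMSO wells with substrate and 100% = DMSO wells lacking glucose-6-phosphate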
KLK7 zymogen act – activators of human kallikrein-7 zymogen. P49862. purified proKLK7, EDANS-DABCYL substrate fluorescence; 100% is mature enzyme control, 0% vehicle. hit rate 0.9% among 370,000. activation, % at 7 µM;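 active = activation above the mean of all tested compounds plus 3 SD, computed per campaign excluding outliers beyond control limits, cut at about 13% in these data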
FAS TE block – FAS thioesterase (human) inhibition | recombinant FAS-TE, OMFH fluorogenic substrate, fluorescence endpoint | inhibition, % at 15 µM | hit rate 0.67% among 360,000 | AID 602261;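 active = compounds whose normalised, plate-corrected inhibition of enzyme fluorescence in the single-dose primary screen is 50% or more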;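 also: 0% = DMSO with enzyme and 100% = substrate without enzyme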
Target sequence (P49327 whole entry, looked up): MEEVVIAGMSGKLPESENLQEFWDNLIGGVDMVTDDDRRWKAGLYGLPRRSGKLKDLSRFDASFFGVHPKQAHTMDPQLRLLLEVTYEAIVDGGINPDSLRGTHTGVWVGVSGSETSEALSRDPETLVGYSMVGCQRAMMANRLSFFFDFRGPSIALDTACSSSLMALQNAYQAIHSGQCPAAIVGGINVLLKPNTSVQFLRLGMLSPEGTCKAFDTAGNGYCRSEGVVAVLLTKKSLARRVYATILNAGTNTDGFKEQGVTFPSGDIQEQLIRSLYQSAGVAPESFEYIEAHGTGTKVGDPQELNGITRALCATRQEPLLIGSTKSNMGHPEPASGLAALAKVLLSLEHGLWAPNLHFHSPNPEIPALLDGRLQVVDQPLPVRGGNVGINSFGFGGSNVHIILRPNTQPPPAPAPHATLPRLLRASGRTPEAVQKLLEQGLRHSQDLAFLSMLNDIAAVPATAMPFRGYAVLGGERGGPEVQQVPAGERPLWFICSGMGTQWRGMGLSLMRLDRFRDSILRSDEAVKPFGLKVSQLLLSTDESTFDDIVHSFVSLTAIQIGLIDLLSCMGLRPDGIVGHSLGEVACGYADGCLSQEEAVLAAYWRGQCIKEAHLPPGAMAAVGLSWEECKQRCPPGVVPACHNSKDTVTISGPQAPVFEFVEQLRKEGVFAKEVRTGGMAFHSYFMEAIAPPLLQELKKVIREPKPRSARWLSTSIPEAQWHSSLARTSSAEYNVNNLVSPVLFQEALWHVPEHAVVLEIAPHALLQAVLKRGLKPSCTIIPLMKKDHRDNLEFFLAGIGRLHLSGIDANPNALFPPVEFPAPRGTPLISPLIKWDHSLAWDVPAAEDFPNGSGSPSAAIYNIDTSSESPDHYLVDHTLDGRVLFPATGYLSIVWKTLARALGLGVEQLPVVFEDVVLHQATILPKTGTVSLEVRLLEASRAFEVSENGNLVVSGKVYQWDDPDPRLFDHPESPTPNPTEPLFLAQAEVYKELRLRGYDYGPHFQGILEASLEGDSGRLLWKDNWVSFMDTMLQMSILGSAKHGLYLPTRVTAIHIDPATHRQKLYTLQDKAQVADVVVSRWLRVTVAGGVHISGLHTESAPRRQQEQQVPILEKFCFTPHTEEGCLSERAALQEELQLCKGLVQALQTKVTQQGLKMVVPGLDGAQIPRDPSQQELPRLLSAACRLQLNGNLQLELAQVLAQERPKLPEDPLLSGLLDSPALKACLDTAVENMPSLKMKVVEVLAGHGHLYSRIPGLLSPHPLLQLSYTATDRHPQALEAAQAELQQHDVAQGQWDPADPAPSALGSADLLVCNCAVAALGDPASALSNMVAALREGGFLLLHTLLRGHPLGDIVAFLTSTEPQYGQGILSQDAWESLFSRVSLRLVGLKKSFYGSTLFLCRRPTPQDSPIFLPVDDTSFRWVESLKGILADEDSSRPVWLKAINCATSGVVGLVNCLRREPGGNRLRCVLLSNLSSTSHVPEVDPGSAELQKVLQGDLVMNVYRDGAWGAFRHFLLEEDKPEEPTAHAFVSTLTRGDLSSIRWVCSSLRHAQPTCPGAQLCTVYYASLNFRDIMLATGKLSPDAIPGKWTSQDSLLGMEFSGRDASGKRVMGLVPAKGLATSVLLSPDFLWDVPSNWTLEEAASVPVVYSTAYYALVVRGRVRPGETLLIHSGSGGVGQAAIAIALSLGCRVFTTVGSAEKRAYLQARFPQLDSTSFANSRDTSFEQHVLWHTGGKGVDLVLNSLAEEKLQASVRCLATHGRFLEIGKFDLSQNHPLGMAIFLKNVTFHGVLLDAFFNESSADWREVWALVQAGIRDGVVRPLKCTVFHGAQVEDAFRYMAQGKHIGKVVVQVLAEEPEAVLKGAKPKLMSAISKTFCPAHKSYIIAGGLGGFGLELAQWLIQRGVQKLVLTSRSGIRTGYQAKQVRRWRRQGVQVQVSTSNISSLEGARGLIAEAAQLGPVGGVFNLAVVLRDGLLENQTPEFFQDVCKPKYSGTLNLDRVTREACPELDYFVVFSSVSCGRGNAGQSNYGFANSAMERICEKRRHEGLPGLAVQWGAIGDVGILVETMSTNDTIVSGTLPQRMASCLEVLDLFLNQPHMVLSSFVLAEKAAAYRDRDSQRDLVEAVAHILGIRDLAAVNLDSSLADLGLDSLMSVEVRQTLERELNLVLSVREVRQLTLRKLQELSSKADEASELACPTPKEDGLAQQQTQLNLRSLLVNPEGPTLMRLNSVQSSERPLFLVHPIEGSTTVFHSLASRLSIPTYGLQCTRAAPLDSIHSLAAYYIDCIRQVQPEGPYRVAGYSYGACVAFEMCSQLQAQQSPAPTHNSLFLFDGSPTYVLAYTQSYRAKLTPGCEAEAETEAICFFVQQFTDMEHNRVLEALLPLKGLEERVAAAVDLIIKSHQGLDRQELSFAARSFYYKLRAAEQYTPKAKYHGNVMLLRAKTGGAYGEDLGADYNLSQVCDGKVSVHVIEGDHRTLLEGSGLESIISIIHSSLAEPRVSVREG
proKLK7 act conf – confirmation of human kallikrein-7 zymogen activators | shares compounds with KLK7 zymogen act | purified proKLK7, EDANS-DABCYL substrate fluorescence; scaled: vehicle 0, mature enzyme 100 | hit rate 68% among 3,200 | activation, % at 7 µM;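 active = activation, as change over the incubation, above the mean of all tested compounds plus 3 SD, cut at about 13% in these data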
EDANS interfere – counter-screen for kallikrein-7 activators: EDANS-DABCYL optical interference; shares compounds with KLK7 zymogen act; EDANS-DABCYL substrate fluorescence interference, no enzyme, 4 h; solvent 0%, active enzyme control 100%; activation, % at 7 µM; hit rate 80% among 3,200; AID 686952;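 active = activation above the all-compound mean plus 3 SD, ignoring values outside control-based bounds, cut at about 4.8% in these data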;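 also: value is the 4 h activation minus the activation read at time zero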
Starred values were filed as active, the others as inactive; i = inactive; nt = not tested or not shown.

SMILES | Neddyl block | PfGluPho inh | KLK7 zymogen act | FAS TE block | proKLK7 act conf | EDANS interfere
CNc1cncc(-c2ccc(F)c(F)c2)n1 | nt | nt | 37* | -6 | 16* | 25*
O=C(c1cc2c(=O)n3ccccc3nc2s1)N1CCOCC1 | nt | 12 | 17* | -7 | 68* | 68*
CCOC(=O)c1[nH]c2ccc(OC)cc2c1NC(=O)CCN1CCC(C)CC1 | nt | -4 | 21* | nt | 9 | 6.8*
CN(CCO)c1ccc2c(c1)Oc1ccccc1CN(Cc1cn(Cc3cccc(C(F)(F)F)c3)nn1)S2(=O)=O | nt | nt | 0 | nt | nt | nt
CCOC(=O)Cn1c(=NC(=O)c2cc(-c3cccs3)nc3ccccc23)sc2cc(S(N)(=O)=O)ccc21 | i | 0 | 172* | 1 | -2 | -15
CSCC[C@H](NC(=O)c1cc2c([nH]c3ccccc32)c(-c2ccccc2)n1)C(=O)O | i | -1 | 0 | -1 | nt | nt
CCOC(=O)CC(=O)CSc1nc2c(cc1C#N)CCCCCC2 | nt | -27 | 13* | 2 | 60* | 58*
CCOC(=O)CCCNC(=O)COC(=O)c1cc(C)cc(C)c1 | i | 3 | 0 | 0 | nt | nt
CN1C(=O)c2cc(NC(=O)C3CC3)ccc2OC[C@H]2O[C@@H](CC(=O)NC3CCC3)CC[C@@H]21 | nt | nt | 0 | nt | nt | nt
CCCCCc1ccc(NC(=O)OCCCN2CCC3(CCC(c4ccccc4)CC3)C2=O)cc1 (stereo unspecified) | nt | nt | 0 | nt | nt | nt
Cc1c(CCC(=O)NCCCN2CCCC2=O)c(=O)oc2c(C)c(O)ccc12 | nt | 15 | 79* | -4 | 63* | 77*
O=C(CCCCn1ccc(=O)[nH]c1=O)Nc1ccc(C(=O)O)c(O)c1 | i | 18 | 0 | -5 | nt | nt
CC(C)OC(=O)CC(=O)CSc1nc2c(cc1C#N)CCCC2 | nt | 10 | 20* | -3 | 71* | 77*
Cc1ccc2nc3n(c(=O)c2c1)-c1ccc(Cl)cc1C(=O)NC3Cc1ccccc1 (stereo unspecified) | nt | nt | -1 | nt | nt | nt
Cc1nn(CC(=O)NC2CC2)c(C)c1S(=O)(=O)N(C)C | i | -5 | 0 | -6 | nt | nt
CCOc1ccc2nc(S(=O)(=O)NC(=O)C3(C)CCN3C(=O)CCc3cccs3)sc2c1 (stereo unspecified) | i | nt | -1 | -3 | nt | nt
CCc1cc(=O)oc2c3c(cc(OCC(=O)NCc4ccccn4)c12)OC(C)(C)CC3 | nt | 21 | 20* | 4 | -39 | -50
Cn1c(Cc2cccs2)nnc1SCC(=O)Nc1ccc2cn[nH]c2c1 | nt | nt | -1 | nt | nt | nt
Cc1cccn2c(=O)c3cc(C(=O)NCCN4CCOCC4)n(C)c3nc12 | nt | 1 | 19* | -4 | -49 | -38
Cc1ccc(C(=O)/C=C/Nc2ccc(S(=O)(=O)Nc3cc(C)nc(C)n3)cc2)cc1 | i | -25 | 30* | -4 | 148* | 119*
CC(CCN1CCC(C(O)(c2ccccc2)c2ccccc2)CC1)Oc1ccc(OC(F)(F)F)cc1 (stereo unspecified) | nt | nt | 1 | nt | nt | nt
CN(C(=O)c1cccc(NC(=O)Cc2ccc(NC(=O)C3CCN(S(=O)(=O)c4cccc([N+](=O)[O-])c4)CC3)cc2)c1)C1CC1 | i | 13 | 0 | 7 | nt | nt
CNc1cnc(-c2ccc(C(=O)N3CCOCC3)cc2)cn1 | nt | nt | 20* | -4 | 20* | 22*
Cc1cc(NCCO)c2ccccc2n1 | i | 6 | 1 | -4 | nt | nt
CN(C)C(=O)c1cccc(-c2cnc3c(NC=O)cc(-c4ccccc4N(C)C)cn23)c1 | i | nt | 105* | -133 | 217* | 237*
SMILES | Neddyl block | PfGluPho inh | KLK7 zymogen act | FAS TE block | proKLK7 act conf | EDANS interfere
CCCCn1c(=O)nc2n(-c3ccc(OC)cc3)c3ccccc3cc-2c1=O | i | -11 | 1 | -1 | nt | nt
COC(=O)c1cc(NC(=O)NC2CCCCN(Cc3cccc(Cl)c3)C2=O)cc(C(=O)OC)c1 (stereo unspecified) | nt | nt | 1 | nt | nt | nt
Cc1c(CCC(=O)NCCCN2CCCC2=O)c(=O)oc2cc(O)ccc12 | nt | 2 | 73* | -8 | 65* | 84*
COc1ccc(-c2cc(NC(=O)Cc3c[nH]c4ccccc34)ccc2Nc2cccnc2)c(OC)c1 | nt | nt | -1 | nt | nt | nt
N#Cc1nc(/C=C/c2ccccc2)oc1NCCCN1CCOCC1 | i | 13 | 32* | -2 | 75* | 71*
Cc1ccc2nc(NCCO)nc(-c3ccccc3)c2c1 | nt | -10 | 19* | -20 | 0 | -4
CCN1CCN(C(=O)c2cc(-c3ccco3)nc3ccccc23)CC1 | nt | -19 | 84* | -4 | 72* | 72*
CCOC(=O)CCCNC(=O)COC(=O)c1cc2ccccc2cc1O | i | 4 | 25* | -2 | 19* | 19*
Cc1ccc(S(=O)(=O)N(C)C[C@@H]2OCCCC[C@@H](C)Oc3ccc(NS(=O)(=O)c4c(C)noc4C)cc3C(=O)N([C@H](C)CO)C[C@@H]2C)cc1 | i | 36 | 1 | 9 | nt | nt
O=C(O)COn1c(-c2ccccc2)nc2ccc([N+](=O)[O-])cc21 | i | 57 | 0 | -1 | nt | nt
Cc1cccc(NC(=O)CCC(=O)N/N=C/c2cc([N+](=O)[O-])ccc2O)c1 | i | -14 | 1 | 39 | nt | nt
CCOP(=O)(c1ccc(N(C)C)cc1)C(O)c1ccccc1 (stereo unspecified) | i | 4 | 0 | -10 | nt | nt
COc1cc(-c2nc3n(n2)C(c2ccc(F)cc2)C2=C(CCCC2=O)N3)cc(OC)c1OC (stereo unspecified) | i | 14 | 2 | -1 | nt | nt
Nc1nc2ccccc2cc1S(=O)(=O)c1ccccc1 | nt | 9 | 13* | -1 | 7 | 10*
COc1ccc(OC)c(/C=C/C(=O)Oc2ccc(C(C)=O)cc2)c1 | nt | 16 | 15* | 3 | 25* | 32*
O=C(Nc1ccc(O)c(C(=O)O)c1)Oc1ccccc1 | nt | -5 | 26* | -3 | 30* | 28*
COC1=CC(=O)c2nc(Cl)ccc2C1=O | i | nt | 92* | -27 | 161* | 161*
Cc1c(C)c2cc(Cl)c(O)c(CN3CCN(C)CC3)c2oc1=O | i | 14 | 76* | -3 | 64* | 69*
COc1c2c(c(OC)c3c1c(=O)c1ccccc1n3C)OCO2 | i | 12 | 1 | -3 | nt | nt
COc1ccc([N+](=O)[O-])cc1NC(=O)C(C)OC(=O)C1CCCC1 (stereo unspecified) | i | 2 | 0 | 46 | nt | nt
c1ccc(C2Nc3ccccc3-c3nc4ccccc4n32)nc1 (stereo unspecified) | nt | -2 | 36* | -6 | 14* | 16*
COc1ccc(-c2coc3c(C(=O)NC4CCCCC4)cccc23)c(C)c1 | i | nt | 0 | 16 | nt | nt
O=c1[nH]c(C2CCN(S(=O)(=O)c3ccc4c(c3)OCCO4)CC2)nc2c1nnn2Cc1ccccc1 | i | -23 | 0 | -2 | nt | nt
CC(C)OC(=O)CC(=O)CSc1nc2c(c(-c3cccs3)c1C#N)CCC2 | i | 4 | 15* | 39 | 11 | 12*

Compound activity (PubChem BioAssay)
